# From paper PMC5795388
# How the values were obtained:
# Assay in all cases: cross-link between two proteins; cross-linking mass spectrometry
# [1] = biological target: Heat shock protein 75 kDa, mitochondrial (UniProt Q9CQN1)
# [2] = biological target: Dihydrolipoyllysine-residue succinyltransferase component of 2-oxoglutarate dehydrogenase complex, mitochondrial (UniProt Q9D2G2)
# [3] = biological target: NADH dehydrogenase [ubiquinone] 1 beta subcomplex subunit 10 (UniProt Q9DCS9)
# [4] = biological target: MICOS complex subunit Mic26 (UniProt Q9DCZ4)
# Sequence of MICOS complex subunit Mic26 (Q9DCZ4 whole entry, one chain of several): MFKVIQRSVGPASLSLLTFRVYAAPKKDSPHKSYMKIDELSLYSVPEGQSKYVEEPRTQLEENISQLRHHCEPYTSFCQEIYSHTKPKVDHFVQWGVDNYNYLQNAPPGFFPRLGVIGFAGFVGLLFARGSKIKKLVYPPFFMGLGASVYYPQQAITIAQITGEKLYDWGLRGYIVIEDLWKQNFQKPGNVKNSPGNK
# [5] = biological target: ADP/ATP translocase 1 (UniProt P48962)
# [6] = biological target: Cytochrome b-c1 complex subunit 6, mitochondrial (UniProt P99028)
# Sequence of Cytochrome b-c1 complex subunit 6, mitochondrial (P99028 whole entry, one chain of several): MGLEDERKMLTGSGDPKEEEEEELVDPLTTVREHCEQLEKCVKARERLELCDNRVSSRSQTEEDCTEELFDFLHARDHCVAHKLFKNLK
# [7] = biological target: Cytochrome c oxidase subunit 6C (UniProt Q9CPQ1)
# Sequence of Cytochrome c oxidase subunit 6C (Q9CPQ1 whole entry): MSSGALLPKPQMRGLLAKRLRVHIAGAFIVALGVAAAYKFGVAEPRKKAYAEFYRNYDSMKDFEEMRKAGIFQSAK
# [8] = biological target: Cytochrome c oxidase subunit 7B, mitochondrial (UniProt P56393)
# Sequence of Cytochrome c oxidase subunit 7B, mitochondrial (P56393 whole entry): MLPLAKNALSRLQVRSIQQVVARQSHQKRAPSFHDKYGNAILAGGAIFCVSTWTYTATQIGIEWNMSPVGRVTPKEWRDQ
# [9] = biological target: Cytochrome c oxidase subunit FA4 (UniProt Q62425)
# Sequence of Cytochrome c oxidase subunit FA4 (Q62425 whole entry, the tested form may be a part): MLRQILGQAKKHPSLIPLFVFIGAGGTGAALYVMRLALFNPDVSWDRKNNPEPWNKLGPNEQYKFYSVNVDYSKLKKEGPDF
# [10] = biological target: FAST kinase domain-containing protein 2, mitochondrial (UniProt Q922E6)
# [11] = biological target: Methylglutaconyl-CoA hydratase, mitochondrial (UniProt Q9JLZ3)
# Sequence of Methylglutaconyl-CoA hydratase, mitochondrial (Q9JLZ3 whole entry): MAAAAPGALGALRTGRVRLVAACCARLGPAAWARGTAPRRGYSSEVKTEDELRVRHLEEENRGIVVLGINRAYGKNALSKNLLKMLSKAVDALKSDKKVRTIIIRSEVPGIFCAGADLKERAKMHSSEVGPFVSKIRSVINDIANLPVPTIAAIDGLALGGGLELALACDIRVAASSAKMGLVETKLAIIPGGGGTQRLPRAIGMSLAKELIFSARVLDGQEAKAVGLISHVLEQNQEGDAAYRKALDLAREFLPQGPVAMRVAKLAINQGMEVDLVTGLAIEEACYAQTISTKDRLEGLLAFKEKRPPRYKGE
# [12] = biological target: NADH dehydrogenase [ubiquinone] flavoprotein 1, mitochondrial (UniProt Q91YT0)
# [13] = biological target: Double-stranded RNA-binding protein Staufen homolog 1 (UniProt Q9Z108)
# Sequence of Double-stranded RNA-binding protein Staufen homolog 1 (Q9Z108 whole entry): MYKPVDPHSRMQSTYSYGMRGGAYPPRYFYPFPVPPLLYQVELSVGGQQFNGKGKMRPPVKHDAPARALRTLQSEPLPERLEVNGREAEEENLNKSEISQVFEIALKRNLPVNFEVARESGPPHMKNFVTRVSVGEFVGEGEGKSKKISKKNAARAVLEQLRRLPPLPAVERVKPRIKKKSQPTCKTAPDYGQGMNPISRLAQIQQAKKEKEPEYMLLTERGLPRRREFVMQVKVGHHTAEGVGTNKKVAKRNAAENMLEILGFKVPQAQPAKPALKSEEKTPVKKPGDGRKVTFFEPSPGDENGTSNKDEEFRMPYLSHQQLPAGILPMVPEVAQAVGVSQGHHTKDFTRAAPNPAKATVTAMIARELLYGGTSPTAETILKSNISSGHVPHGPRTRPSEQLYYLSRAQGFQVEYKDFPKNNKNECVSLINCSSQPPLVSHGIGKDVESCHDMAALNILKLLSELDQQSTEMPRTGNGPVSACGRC
# [14] = biological target: NADH-ubiquinone oxidoreductase 75 kDa subunit, mitochondrial (UniProt Q91VD9)
# [15] = biological target: 2-oxoglutarate dehydrogenase complex component E1 (UniProt Q60597)
# [16] = biological target: Cytochrome b-c1 complex subunit 8 (UniProt Q9CQ69)
# [17] = biological target: NADH dehydrogenase [ubiquinone] 1 alpha subcomplex subunit 9, mitochondrial (UniProt Q9DC69)
# [18] = biological target: DnaJ homolog subfamily C member 11 (UniProt Q5U458)
# [19] = biological target: Cytochrome b-c1 complex subunit 9 (UniProt Q8R1I1)
# [20] = biological target: Methylmalonic aciduria type A homolog, mitochondrial (UniProt Q8C7H1)
# [21] = biological target: Mitochondrial fission regulator 1-like (UniProt Q9CWE0)
# [22] = biological target: Cytochrome b-c1 complex subunit 7 (UniProt Q9D855)
# Sequence of Cytochrome b-c1 complex subunit 7 (Q9D855 whole entry, one chain of several): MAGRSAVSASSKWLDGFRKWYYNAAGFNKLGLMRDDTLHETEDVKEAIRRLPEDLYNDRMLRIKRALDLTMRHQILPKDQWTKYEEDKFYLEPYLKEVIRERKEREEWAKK
# [23] = biological target: ATP synthase peripheral stalk subunit F6, mitochondrial (UniProt P97450)
# [24] = biological target: ATP synthase peripheral stalk subunit d, mitochondrial (UniProt Q9DCX2)
# Sequence of ATP synthase peripheral stalk subunit d, mitochondrial (Q9DCX2 whole entry): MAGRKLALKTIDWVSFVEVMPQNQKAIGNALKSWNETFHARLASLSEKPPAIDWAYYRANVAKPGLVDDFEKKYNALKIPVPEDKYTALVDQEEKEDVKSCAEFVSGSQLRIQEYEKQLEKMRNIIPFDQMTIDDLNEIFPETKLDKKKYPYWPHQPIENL
# [25] = biological target: Cytochrome b-c1 complex subunit 1, mitochondrial (UniProt Q9CZ13)
# Sequence of Cytochrome b-c1 complex subunit 1, mitochondrial (Q9CZ13 whole entry, one chain of several): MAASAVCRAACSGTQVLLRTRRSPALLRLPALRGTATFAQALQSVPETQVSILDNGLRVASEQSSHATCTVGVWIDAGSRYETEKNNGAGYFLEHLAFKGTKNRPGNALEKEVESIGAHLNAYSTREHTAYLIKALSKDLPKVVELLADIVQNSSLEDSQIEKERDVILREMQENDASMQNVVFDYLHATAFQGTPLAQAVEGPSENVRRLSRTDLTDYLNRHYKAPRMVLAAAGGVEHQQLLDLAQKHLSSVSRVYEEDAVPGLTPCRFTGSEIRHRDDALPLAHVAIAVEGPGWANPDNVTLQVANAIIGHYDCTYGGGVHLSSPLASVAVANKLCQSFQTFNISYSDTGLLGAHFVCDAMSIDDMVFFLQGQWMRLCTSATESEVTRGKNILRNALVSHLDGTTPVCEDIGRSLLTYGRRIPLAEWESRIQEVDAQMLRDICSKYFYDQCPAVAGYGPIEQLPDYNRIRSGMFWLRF
# [26] = biological target: MICOS complex subunit Mic19 (UniProt Q9CRB9)
# Sequence of MICOS complex subunit Mic19 (Q9CRB9 whole entry, one chain of several): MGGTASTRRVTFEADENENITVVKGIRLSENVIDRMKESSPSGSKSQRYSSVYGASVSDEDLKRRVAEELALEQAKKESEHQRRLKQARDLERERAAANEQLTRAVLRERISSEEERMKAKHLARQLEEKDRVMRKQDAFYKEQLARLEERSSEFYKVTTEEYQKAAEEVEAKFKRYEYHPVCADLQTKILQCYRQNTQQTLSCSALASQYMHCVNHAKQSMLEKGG
# [27] = biological target: MICOS complex subunit Mic60 (UniProt Q8CAQ8)
# [28] = biological target: Apoptosis-inducing factor 1, mitochondrial (UniProt Q9Z0X1)
# [29] = biological target: Isocitrate dehydrogenase [NAD] subunit alpha, mitochondrial (UniProt Q9D6R2)
# Sequence of Isocitrate dehydrogenase [NAD] subunit alpha, mitochondrial (Q9D6R2 whole entry): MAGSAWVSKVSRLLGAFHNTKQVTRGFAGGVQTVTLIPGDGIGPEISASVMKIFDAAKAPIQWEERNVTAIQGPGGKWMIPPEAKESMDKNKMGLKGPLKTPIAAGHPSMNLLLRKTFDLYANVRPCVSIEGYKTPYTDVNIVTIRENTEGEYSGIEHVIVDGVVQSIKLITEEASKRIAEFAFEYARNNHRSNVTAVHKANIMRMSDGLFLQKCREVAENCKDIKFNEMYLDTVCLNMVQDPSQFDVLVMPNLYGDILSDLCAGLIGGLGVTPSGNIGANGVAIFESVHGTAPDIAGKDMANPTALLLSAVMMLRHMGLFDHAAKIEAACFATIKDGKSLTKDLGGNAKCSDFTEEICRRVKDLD
# [30] = biological target: NADH dehydrogenase [ubiquinone] 1 beta subcomplex subunit 8, mitochondrial (UniProt Q9D6J5)
# [31] = biological target: NADH dehydrogenase [ubiquinone] 1 alpha subcomplex subunit 13 (UniProt Q9ERS2)
# [32] = biological target: ATP synthase F(0) complex subunit g, mitochondrial (UniProt Q9CPQ8)
# Sequence of ATP synthase F(0) complex subunit g, mitochondrial (Q9CPQ8 whole entry, one chain of several): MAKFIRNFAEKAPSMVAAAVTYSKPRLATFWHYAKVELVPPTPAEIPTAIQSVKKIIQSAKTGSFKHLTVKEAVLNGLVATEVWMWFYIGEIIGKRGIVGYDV
# [33] = biological target: ATP synthase peripheral stalk subunit OSCP, mitochondrial (UniProt Q9DB20)
# Sequence of ATP synthase peripheral stalk subunit OSCP, mitochondrial (Q9DB20 whole entry): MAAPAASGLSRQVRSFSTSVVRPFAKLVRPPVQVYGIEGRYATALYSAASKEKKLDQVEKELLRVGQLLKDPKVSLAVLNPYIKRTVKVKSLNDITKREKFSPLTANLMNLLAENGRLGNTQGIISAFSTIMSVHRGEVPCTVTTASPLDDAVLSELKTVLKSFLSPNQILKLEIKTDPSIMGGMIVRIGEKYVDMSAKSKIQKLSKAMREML
# [34] = biological target: Dynamin-like GTPase OPA1, mitochondrial (UniProt P58281)
# [35] = biological target: Protein FAM162A (UniProt Q9D6U8)
# Sequence of Protein FAM162A (Q9D6U8 whole entry): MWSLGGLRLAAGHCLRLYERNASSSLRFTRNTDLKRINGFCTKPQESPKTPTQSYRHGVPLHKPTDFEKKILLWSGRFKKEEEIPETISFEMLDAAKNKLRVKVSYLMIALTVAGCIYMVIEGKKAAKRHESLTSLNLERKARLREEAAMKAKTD
# [36] = biological target: Mitochondrial import inner membrane translocase subunit Tim9 (UniProt Q9WV98)
# [37] = biological target: Mitochondrial import inner membrane translocase subunit TIM14 (UniProt Q9CQV7)
# [38] = biological target: Succinate dehydrogenase [ubiquinone] iron-sulfur subunit, mitochondrial (UniProt Q9CQA3)
# Sequence of Succinate dehydrogenase [ubiquinone] iron-sulfur subunit, mitochondrial (Q9CQA3 whole entry): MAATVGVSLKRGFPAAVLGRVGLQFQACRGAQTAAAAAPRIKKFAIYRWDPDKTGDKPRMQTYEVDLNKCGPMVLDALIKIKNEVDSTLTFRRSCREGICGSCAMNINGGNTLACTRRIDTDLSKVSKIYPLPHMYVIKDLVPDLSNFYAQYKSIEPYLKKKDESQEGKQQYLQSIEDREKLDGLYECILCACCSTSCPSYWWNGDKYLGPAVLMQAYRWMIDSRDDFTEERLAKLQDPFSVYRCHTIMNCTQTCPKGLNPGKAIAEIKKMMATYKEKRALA
# [39] = biological target: Cytochrome b-c1 complex subunit 2, mitochondrial (UniProt Q9DB77)
# [40] = biological target: Cytochrome b-c1 complex subunit Rieske, mitochondrial (UniProt Q9CR68)
# [41] = biological target: Cytochrome c1, heme protein, mitochondrial (UniProt Q9D0M3)
# Sequence of NADH dehydrogenase [ubiquinone] 1 beta subcomplex subunit 10 (Q9DCS9 whole entry, one chain of several): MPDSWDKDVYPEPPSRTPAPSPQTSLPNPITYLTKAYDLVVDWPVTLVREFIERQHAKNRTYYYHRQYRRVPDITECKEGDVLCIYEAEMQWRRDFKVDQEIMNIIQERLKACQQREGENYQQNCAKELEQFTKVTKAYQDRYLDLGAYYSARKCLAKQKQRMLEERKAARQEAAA
# Sequence of Dihydrolipoyllysine-residue succinyltransferase component of 2-oxoglutarate dehydrogenase complex, mitochondrial (Q9D2G2 whole entry, one chain of several): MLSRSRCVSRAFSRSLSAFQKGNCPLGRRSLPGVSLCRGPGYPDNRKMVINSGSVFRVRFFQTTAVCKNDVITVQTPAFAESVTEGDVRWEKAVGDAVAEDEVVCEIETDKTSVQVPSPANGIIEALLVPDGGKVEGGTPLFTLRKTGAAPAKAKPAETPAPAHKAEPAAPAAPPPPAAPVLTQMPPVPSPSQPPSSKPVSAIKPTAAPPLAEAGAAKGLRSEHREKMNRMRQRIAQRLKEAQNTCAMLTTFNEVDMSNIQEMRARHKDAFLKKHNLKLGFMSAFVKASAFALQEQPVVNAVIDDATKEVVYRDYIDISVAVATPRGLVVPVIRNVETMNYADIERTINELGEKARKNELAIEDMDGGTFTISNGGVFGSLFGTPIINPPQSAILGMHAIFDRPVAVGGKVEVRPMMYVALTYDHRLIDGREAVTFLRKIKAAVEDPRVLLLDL
# Sequence of Stress-70 protein, mitochondrial, P38647 (P38647 whole entry): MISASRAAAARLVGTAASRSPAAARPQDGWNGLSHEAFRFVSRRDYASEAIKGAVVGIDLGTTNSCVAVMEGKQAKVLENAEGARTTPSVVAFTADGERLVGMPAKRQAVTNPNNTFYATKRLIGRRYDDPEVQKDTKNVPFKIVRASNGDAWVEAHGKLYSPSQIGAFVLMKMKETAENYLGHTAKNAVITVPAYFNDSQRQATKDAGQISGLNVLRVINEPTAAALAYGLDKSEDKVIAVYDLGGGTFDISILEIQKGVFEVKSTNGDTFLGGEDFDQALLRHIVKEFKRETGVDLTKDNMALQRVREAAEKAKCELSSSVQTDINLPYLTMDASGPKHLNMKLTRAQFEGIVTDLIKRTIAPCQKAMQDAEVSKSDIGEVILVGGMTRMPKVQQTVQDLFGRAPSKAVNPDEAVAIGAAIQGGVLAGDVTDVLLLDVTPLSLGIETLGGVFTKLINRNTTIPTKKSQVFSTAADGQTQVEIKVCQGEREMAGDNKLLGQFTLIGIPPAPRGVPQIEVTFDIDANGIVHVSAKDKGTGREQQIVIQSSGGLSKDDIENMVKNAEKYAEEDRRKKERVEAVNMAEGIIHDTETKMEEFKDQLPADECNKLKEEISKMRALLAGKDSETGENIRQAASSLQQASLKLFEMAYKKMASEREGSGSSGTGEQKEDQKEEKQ
substance,measurement,setting,value
"Stress-70 protein, mitochondrial, P38647",listed as a hit,[1],yes
"2-oxoglutarate dehydrogenase complex component E1, Q60597",listed as a hit,[2],yes
"NADH dehydrogenase [ubiquinone] 1 beta subcomplex subunit 8, mitochondrial, Q9D6J5",listed as a hit,[3],yes
"MICOS complex subunit Mic60, Q8CAQ8",listed as a hit,[4],yes
"Cytochrome c oxidase subunit 4 isoform 1, mitochondrial, P19783",listed as a hit,[5],yes
same,listed as a hit,[6],yes
same,listed as a hit,[7],yes
same,listed as a hit,[8],yes
same,listed as a hit,[9],yes
same,listed as a hit,[10],yes
same,listed as a hit,[11],yes
same,listed as a hit,[12],yes
"Cytochrome c, somatic, P62897",listed as a hit,[7],yes
"Acetyl-CoA acetyltransferase, mitochondrial, Q8QZT1",listed as a hit,[13],yes
"NADH dehydrogenase [ubiquinone] iron-sulfur protein 6, mitochondrial, P52503",listed as a hit,[14],yes
"Dihydrolipoyl dehydrogenase, mitochondrial, O08749",listed as a hit,[15],yes
"Cytochrome b-c1 complex subunit 6, mitochondrial, P99028",listed as a hit,[16],yes
same,listed as a hit,[3],yes
"StAR-related lipid transfer protein 7, mitochondrial, Q8R1R3",listed as a hit,[17],yes
"Metaxin-2, O88441",listed as a hit,[18],yes
"Cytochrome c oxidase subunit 7B, mitochondrial, P56393",listed as a hit,[19],yes
same,listed as a hit,[9],yes
"Methylmalonyl-CoA mutase, mitochondrial, P16332",listed as a hit,[20],yes
"Mitochondrial Rho GTPase 1, Q8BG51",listed as a hit,[21],yes
"Cytochrome b, P00158",listed as a hit,[22],yes
"Malate dehydrogenase, mitochondrial, P08249",listed as a hit,[23],yes
same,listed as a hit,[24],yes
same,listed as a hit,[25],yes
"MICOS complex subunit Mic27, Q78IK4",listed as a hit,[26],yes
same,listed as a hit,[27],yes
"Cytochrome c oxidase subunit FA4, Q62425",listed as a hit,[28],yes
"Aspartate aminotransferase, mitochondrial, P05202",listed as a hit,[25],yes
same,listed as a hit,[29],yes
"NADH dehydrogenase [ubiquinone] 1 beta subcomplex subunit 11, mitochondrial, O09111",listed as a hit,[30],yes
"NADH dehydrogenase [ubiquinone] 1 alpha subcomplex subunit 8, Q9DCJ5",listed as a hit,[31],yes
"Succinate dehydrogenase [ubiquinone] flavoprotein subunit, mitochondrial, Q8K2B3",listed as a hit,[25],yes
"NADH dehydrogenase [ubiquinone] 1 beta subcomplex subunit 4, Q9CQC7",listed as a hit,[3],yes
"ADP/ATP translocase 1, P48962",listed as a hit,[32],yes
same,listed as a hit,[33],yes
same,listed as a hit,[6],yes
same,listed as a hit,[7],yes
same,listed as a hit,[8],yes
same,listed as a hit,[34],yes
same,listed as a hit,[35],yes
"ATP synthase F(0) complex subunit 8, P03930",listed as a hit,[24],yes
"Mitochondrial import inner membrane translocase subunit Tim10, P62073",listed as a hit,[36],yes
"Mitochondrial import inner membrane translocase subunit TIM16, Q9CQV1",listed as a hit,[37],yes
"ATP synthase F(0) complex subunit g, mitochondrial, Q9CPQ8",listed as a hit,[38],yes
"Cytochrome c1, heme protein, mitochondrial, Q9D0M3",listed as a hit,[39],yes
"Cytochrome b-c1 complex subunit 8, Q9CQ69",listed as a hit,[40],yes
same,listed as a hit,[41],yes
"Cytochrome c oxidase subunit 6C, Q9CPQ1",listed as a hit,[35],yes
"Trifunctional enzyme subunit alpha, mitochondrial, Q8BMS1",listed as a hit,[24],yes
"Alpha-ketoglutarate dehydrogenase component 4, Q9CQX8",listed as a hit,[2],yes
